PLK1 PBD inh: inhibitors of human PLK1 polo-box domain binding; P53350; Plk1 PBD binding of FITC phosphopeptide, fluorescence polarization; Potency, µM, most hits filed as inhibitors; actives 2.8% (n = 360,000); AID 720504; further: series mostly up to about 57 µM; nearly all actives have a fitted effect of over 65% in size
Target sequence (P53350 whole entry, looked up, the tested form may be a part): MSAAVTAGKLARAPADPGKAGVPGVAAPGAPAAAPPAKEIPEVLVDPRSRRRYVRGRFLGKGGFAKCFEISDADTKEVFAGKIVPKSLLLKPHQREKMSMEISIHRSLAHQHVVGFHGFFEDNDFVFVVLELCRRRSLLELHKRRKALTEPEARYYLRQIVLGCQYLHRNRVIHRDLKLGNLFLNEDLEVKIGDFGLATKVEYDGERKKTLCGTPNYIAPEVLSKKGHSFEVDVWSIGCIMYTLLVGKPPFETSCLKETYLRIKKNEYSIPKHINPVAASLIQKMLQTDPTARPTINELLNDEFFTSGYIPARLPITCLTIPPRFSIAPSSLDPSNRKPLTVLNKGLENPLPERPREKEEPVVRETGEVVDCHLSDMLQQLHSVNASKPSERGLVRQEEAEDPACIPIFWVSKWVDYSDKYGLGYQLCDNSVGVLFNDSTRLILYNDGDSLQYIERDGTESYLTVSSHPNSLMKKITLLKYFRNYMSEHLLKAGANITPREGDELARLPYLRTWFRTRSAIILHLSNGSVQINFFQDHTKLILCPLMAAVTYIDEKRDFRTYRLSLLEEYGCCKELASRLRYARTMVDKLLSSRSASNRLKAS
MBNL1-CUG inh: inhibitors of human MBNL1 binding to CUG repeat RNA; TR-FRET MBNL1-His/biotin-(CUG)12 binding, 665/545 ratio; AID 2675; actives 0.036% (n = 280,000); Q9NR56; Potency, µM (doses to about 57.5 µM), most hits filed as inhibitors; active means well fitted inhibition curve with a large enough effect in the signal ratio, with a control signal flat, not every such curve was filed as active; inconclusive means small, poorly fitted or top-dose-only effect, or effect the other way, or a change in a side signal; inactive means no such curve, though single readings can be large or run the other way; the % refers to the signal ratio
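His-tagged MBNL1 binding to biotinylated (CUG)12 RNA was measured by TR-FRET using terbium anti-His antibody (0.055 ng/ul final) and streptavidin-XL665 (5 nM final). Compounds were titrated 92 nM to 58 uM; 60 min at room temperature.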
KCNH2 3.1 inh: KCNH2 3.1 (human) potassium channel inhibition; U2OS KCNH2 3.1, thallium flux FluxOr; active compounds read low; activity change, % (tested at about 1.8 µM); actives 0.95% (n = 340,000); AID 720553;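 active means maximum activity change below -70%; inconclusive means maximum activity change from -70% to -50%; inactive means maximum activity change above -50%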;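 further: thallium influx rate constant from kinetic fluorescence after stimulation buffer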
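U2OS cells transduced with KCNH2 3.1 mutant virus (1.77 x 10^8 /mL, 4 h), plated overnight at 37 C, loaded 45 min with FluxOr dye plus Red40 quencher. Thallium flux rate constant from kinetic reads after stimulation buffer, normalised to controls.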
hERG WT inh: inhibitors of human wildtype KCNH2 potassium channel; actives 0.37% (n = 340,000); U2OS, BacMam KCNH2, thallium flux FluxOr; active compounds read low; activity change, % at 1.84 µM; Q12809;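 active means maximum activity change below -70%; inconclusive means maximum activity change between -70% and -50%; inactive means maximum activity change above -50%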
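U2OS cells transduced with wild-type KCNH2 virus are loaded with FluxOr dye for 45 min, and thallium flux is measured in kinetic reads before and after stimulation buffer. Rate constants are normalized to DMSO controls.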
VDR inhibitor: blocks the human vitamin D receptor. P11473. VDR-SRC2-3 peptide fluorescence polarization, 2 h. Potency, µM, most hits filed as inhibitors. actives 0.93% (n = 400,000). AID 504847
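Compounds are added to VDR with labelled SRC2-3 coactivator peptide and held 2 h at room temperature. Inhibition of the VDR–peptide interaction is then read as a change in fluorescence polarization.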
CBFb-RUNX1 inh: CBF-beta/RUNX1 interaction disruption | Q01196+Q13951 | AlphaScreen CBFb-His/RUNX1-biotin binding, biochemical | Potency, µM (series often up to 59.8 µM), hits mostly inhibitors | 230,000 tested, under 10 active | AID 1477
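AlphaScreen proximity signal reports loss of binding between His-tagged CBF-beta and biotin-labelled RUNX1, each at 30 nM. Proteins are pre-associated for 20 minutes, compounds added for 15 minutes, then beads for 90 minutes, all at ambient temperature.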
Numbers stand for hits; 0 = inactive; ? = inconclusive; - = no result given; ! = not confirmed by another sample; [ ] = another dose, or the depositor's remark. Only some compounds are listed: those with a hit (about 3.8% of all), similar ones and a draw of the others. Unless noted, the call rests on the fitted dose curve; in most records, active means well fitted curve in the direction sought with a large enough effect; inconclusive means small, poorly fitted or top-dose-only effect, or another doubt; inactive means no such curve, though single readings can be large; an effect the other way counts as inactive or inconclusive.

SMILES	PLK1 PBD inh	MBNL1-CUG inh	KCNH2 3.1 inh	hERG WT inh	VDR inhibitor	CBFb-RUNX1 inh
O=C(CN1CCN(Cc2ccc(Cl)cc2)C1=O)NCCCN1CCN(c2ccc(F)cc2)CC1	0	0	-97	-116	0	0
CCOC(=O)N1CCN(C(=O)c2ccc([N+](=O)[O-])cc2Cl)CC1	23.8µM	?	0	0	?	-
CC(c1nccs1)N(C)C(=O)c1ccc(OC2CCN(CCc3ccccc3)CC2)cc1 (stereo unspecified)	0	0	0	0	0	-
COc1cccc(C(=O)NC(c2ccccc2)C2CCCC2)c1 (stereo unspecified)	10.6µM	0	0	0	0	0
Cc1ccc(S(=O)(=O)N(CC(=O)NCc2ccncc2)C2CCCCC2)cc1	2.7µM	0	0	0	?	0
O=C1/C(=C/c2cccs2)Cc2ccccc21	0	?	0	0	0	0
COc1cccc(/C=C/c2ccc3cccc(O)c3n2)c1OC	0	0	0	0	?	-
CCOC(=O)N1CCN(C(=O)CN2C(=O)/C(=C\c3cccc(OC)c3)SC2=S)CC1	-	-	-	-	0	-
COc1ccc(CNc2oc(-c3ccc(COc4ccccc4C)o3)nc2C#N)cc1	-	-	-	-	0	-
Cc1ccc([C@@H]2CC=C(C(=O)O)[C@H](c3ccc(Br)cc3)N2S(=O)(=O)c2ccccc2C)cc1	27µM	-	0	0	?	-
O=S(=O)(c1ccc2c(Cl)cccc2c1)N1CCN(c2nc(-c3cccs3)nc3ccccc23)CC1	-	-	-	-	0	-
O=C(O)/C=C/c1cn(Cc2ccccc2)nc1-c1ccc(Cl)cc1	0	0	0	0	0	0
CCCCn1c(N)c(N(Cc2ccccc2OC)C(=O)CSCC(=O)Nc2cccc(C)c2)c(=O)[nH]c1=O	30µM	0	0	0	0	-
Nc1sc2c(c1C(=O)c1ccc(Cl)cc1)CCCC2	-	-	-	-	45µM	0
COC(=O)C[C@H]1c2ccccc2C2=C(C[C@@H](C)[C@H]3C(=O)N(c4ccccc4)C(=O)[C@@H]23)N1C(=O)OC	-	-	-	-	-	0[13.1 µM]
Cc1c(C(=O)NCc2c(F)cc(F)cc2F)oc2ccc(S(=O)(=O)N3CCOCC3)cc12	19µM	0	0	0	?	-
O=S(=O)(c1ccc(=S)[nH]c1)N1CCCCC1	?	-	0	0	0	-
COc1ccc(CNc2ncnc3nc[nH]c23)cc1	-	-	-	-	0	-
COC(=O)c1ccn(CSc2cc(Cl)ccc2Cl)n1	23.8µM	-	0	0	0	-
CN1CC[C@H](c2c(O)cc(O)c3c(=O)cc(-c4ccccc4Cl)oc23)[C@@H](O)C1	-	-	-	-	0	-
CCOc1ccc(CCNC(=O)Cn2ccc3cc(S(=O)(=O)N4CCCCC4)ccc32)cc1	-	-	-	-	0	-
O=C(Cc1ccc(F)cc1)Nc1nnc(SCC(=O)N2CCCCC2)s1	0	0	0	0	0	0
CN(c1ccccc1)S(=O)(=O)c1cccc(NC(=O)Cn2cnc3c2c(=O)n(C)c(=O)n3C)c1	0	0	0	0	0	0
CCN1CCN(C(=S)c2ccc(Br)cc2)CC1	8.4µM	0	0	0	?	0
Cc1ccc(CN(CC(=O)NC2CCCC2)C(=O)CSc2nnc(COc3ccccc3)o2)cc1	30µM	0	0	0	0	0
SMILES	PLK1 PBD inh	MBNL1-CUG inh	KCNH2 3.1 inh	hERG WT inh	VDR inhibitor	CBFb-RUNX1 inh
Cc1ccccc1OCCN1C(=O)C(=O)c2cccc(C)c21	?	-	0	0	50µM	0
Clc1ccc(-c2nn3c(C4COc5ccccc5O4)nnc3s2)cc1 (stereo unspecified)	21µM	0	0	0	79µM	0
O=c1c2oc3ccccc3c2[nH]c(=S)n1-c1ccccc1	26.7µM	?	0	0	0	0
O=C(/C=C/c1cccc([N+](=O)[O-])c1)Nc1ccc(NC(=O)c2cccs2)cc1	0	0	0	0	0	0
O=C(CSc1nc2ccccc2c(=O)n1Cc1ccc(Cl)cc1)NCc1cccs1	0	-	-82	0	0	0
COc1ccccc1N1CCN(C(=O)c2cc3c(=O)n(Cc4cccs4)ccc3nc2C)CC1	-	-	-	-	0	-
CCSc1nnc2c(n1)OC(C)(C)Nc1ccccc1-2	0	0	0	0	0	0
Cc1cc(Cn2nnnc2-c2ccncc2)cc(C)c1O	38µM	0	0	0	0	-
O=C1/C(=C\c2cccnc2)Sc2ccccc21	24µM	?	0	0	?	0
CCCc1ccc(/C=C2\C(=O)c3ccccc3C(O)=C2C(=O)OCC)cc1	-	?	-	-	-	0
CC(C(=O)Nc1ccc(S(=O)(=O)N2CCCC2)cc1)N1CCc2ccccc2C1 (stereo unspecified)	0	-	-186.9	0	?	-
O=C(CSc1nc2ccccc2[nH]1)NCCc1ccc(Cl)cc1	0	-	0	-120.6	0	0
CC/C=C\C/C=C\C/C=C\C/C=C\C/C=C\CCCC(=O)O	-	-	-	-	40µM!	0
CC(C)(C)c1ccc(C(=O)CCCN2CCC(OC(c3ccccc3)c3ccccc3)CC2)cc1	-	-	-	-	0	-

Assay outcomes (PubChem)
